# Sampled rows, rich in hits. Any-hit rate of the full collection: about 6.1%.
# D1 potentiator – human D1 dopamine receptor positive modulation | HEK293 TREx D1 cells, calcium flux, dopamine EC20 potentiation | potentiation, % at 10 µM | 360,000 compounds, 0.036% hits; in the data active means potentiation above about 30%; further: 0% is about no effect
# Target sequence (P21728 whole entry, looked up): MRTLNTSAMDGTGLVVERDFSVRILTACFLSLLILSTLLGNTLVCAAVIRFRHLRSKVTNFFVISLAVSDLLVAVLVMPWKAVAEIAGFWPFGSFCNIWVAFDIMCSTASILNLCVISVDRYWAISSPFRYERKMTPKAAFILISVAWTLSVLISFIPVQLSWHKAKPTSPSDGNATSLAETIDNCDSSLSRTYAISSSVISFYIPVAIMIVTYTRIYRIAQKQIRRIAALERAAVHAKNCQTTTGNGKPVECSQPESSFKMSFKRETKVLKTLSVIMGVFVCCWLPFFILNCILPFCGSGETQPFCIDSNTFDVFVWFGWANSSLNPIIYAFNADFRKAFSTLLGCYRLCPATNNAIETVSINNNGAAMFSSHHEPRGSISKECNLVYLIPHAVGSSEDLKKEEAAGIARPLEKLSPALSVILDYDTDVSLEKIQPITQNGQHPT
# D1 antagonist – antagonists of human D1 dopamine receptor | P21728 | HEK293 TREx D1 cells, calcium flux, dopamine EC80; hits give low values | activity change, negative = inhibition, % at 10 µM | 360,000 compounds, 3.2% hits; in the data active means activity change below about -30%; further: on the % scale 0 is the no-effect control and ±100 the full control effect
#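 Compound effects on dopamine-evoked calcium signalling were measured in tetracycline-induced HEK293 Trex D1 cells. Dopamine at EC80 followed a 180 s compound pre-read, and fluorescence was tracked kinetically for 180 s more.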
# D3 ag – agonists of human D3 dopamine receptor | D3R DiscoveRx beta-arrestin cells, luminescence, 90 min | 410,000 compounds, 0.58% hits | max activation, %; in the data active means max activation above about 30%; further: 0% is about no effect
#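 Agonist mode: compounds and dopamine controls were applied to plated cells for 90 min at 37 degrees C after an overnight attachment at 1500 cells/well. Luminescent read-out followed 30 - 60 minutes at room temperature with DiscoveRx detection reagent.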
# DRD3 antagonist – antagonists of human D3 dopamine receptor. P35462. D3R cells, DiscoveRx beta-arrestin luminescence, antagonist mode; hits give low values. max response, negative = inhibition, %. 360,000 compounds, 2.5% hits. AID 652054; in the data active means max response below about -50%; inconclusive means no clear call, values can overlap the other calls; further: on the % scale 0 is the no-effect control and ±100 the full control effect
#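 Cells expressing the human receptor were seeded at 1500 cells/well, incubated overnight at 37 degrees C in 5% CO2, then exposed to library compounds with dopamine controls for 90 minutes at 37 degrees C before luminescent detection.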
# D1 ag – activates the human D1 dopamine receptor. activation, % at 2 µM. P21728. HEK293 T-REx D1 cells, calcium flux, agonist mode. AID 504660. 360,000 compounds, 1% hits; in the data active means activation above about 30%; further: 0% is about no effect
#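 Tetracycline-induced HEK293 TREx D1 cells, force-coupled to calcium signalling, were dye-loaded with a no-wash calcium kit. Compound was pin-added after a 10 s baseline. Fluorescence was read kinetically at 1 cycle/s for 180 s, with calcium rises flagged as agonism.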
# ERG-DNA inh – ERG Ets/DNA interaction inhibition | Potency, µM (doses to about 76.9 µM), inactives show at the top dose FP activity, negative = inhibition, most hits filed as inhibitors | AID 624246 | fluorescence polarization, His-ERG Ets domain / labelled DNA | P11308 | 370,000 compounds, 0.028% hits; active means well fitted inhibition curve with a large enough effect in the polarisation, with a control signal flat; inconclusive means small, poorly fitted or top-dose-only effect, or effect the other way, or a change in a side signal; inactive means no such curve, though single readings can be large or run the other way; the % refers to the polarisation;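 further: polarization taken with two DNA probes labelled with fluorescein and Texas red; potency means the concentration at half of the fitted maximal effect; % of control where 0% means no effect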
#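 His-tagged ERG Ets domain (1 uM in the protein solution; 300mM KCl, 50mM Tris-HCl, 1mM EDTA, 1mM DTT, pH 7.5) received compound, then a probe mix of 5 nM fluorescein-DNA and 100nM Texas-615-DNA. Fluorescence polarization was read for both dyes.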
# The depositor's hits bear a star; ? = inconclusive; . = not tested or not shown.
SMILES,D1 potentiator,D1 antagonist,D3 ag,DRD3 antagonist,D1 ag,ERG-DNA inh
Cc1cnc(=O)[nH]c1SCc1cccc(C(F)(F)F)c1,-6,10,-2,6,4,8%
COc1ccc(C(CCNCc2ccc(OC(C)C)cc2)c2ccccc2OC)cc1 (stereo unspecified),3,10,-10,15,59*,-2%
COc1ccc(CCNC(=O)C2CCN(c3ccc(N4CCOCC4)nn3)CC2)c(OC)c1,-4,-33*,-2,1,0,8%
Cc1ccc(NC(=O)CN(C)C(=O)CSc2nc3ccccc3c(=O)n2Cc2ccco2)cc1,-2,-33*,-4,21,3,-2%
Cc1ccc(S(=O)(=O)N2CCN(C(=O)c3c(C)nn(-c4ccccc4)c3Cl)CC2)cc1,-1,-16,-14,-71*,-1,.
CCc1ccc(NC(=O)Nc2cccs2)cc1,-7,-37*,6,11,11,-7%
Cc1c(C(=O)NCc2ccccc2Cl)sc2nc3n(c(=O)c12)CCC3,-4,-7,-13,.,1,0%
CCn1cc(C(=O)O)c(=O)c2cc(F)c(N3CCNCC3)cc21,-5,-48*,-5,.,-1,.
COc1ccc(OC)c(CNc2nc3ccccc3n2CCN2CCCCC2)c1,-8,-19,-46,?,11,3%
COc1ccccc1N1CCN(CCCn2c(=S)[nH]c3ccccc3c2=O)CC1,-8,-88*,-19,-109*,0,-7%
C=C(C(=O)Nc1ccccc1)c1ccc(C)cc1,3,-49*,4,-15,4,2%
CCOC(=O)C[C@H]1c2ccccc2S(=O)(=O)N1C1CC1,.,.,0,0,.,2%
CN1/C(=C\P(=O)(N(C)C)N(C)C)C(C)(C)c2ccccc21,-3,-37*,31*,28,8,?
O=C(c1ccc(S(=O)(=O)N2CCOCC2)cc1)N(c1ccccn1)C1CCCCC1,-9,-9,14,-11,0,-13%
O=c1c2ccccc2nnn1CSc1nnc(-c2ccco2)o1,-4,-17,2,9,1,6%
CCOc1ccc(N(CC(=O)NC2CCCCCC2)S(=O)(=O)c2c(C)noc2C)cc1,-5,3,3,-2,0,2%
O=C(NC(c1ccc(F)cc1)c1cnccn1)C1CCN(CCOc2ccc(Cl)cc2Cl)CC1 (stereo unspecified),.,.,-9,-71*,.,.
Cc1nnc(NC(=O)CSc2nnc(Cc3cccn3C)n2C)s1,11,-37*,0,-16,2,4%
COc1ccc(NS(=O)(=O)c2ccc(NC(=S)NC(=O)C(C)C)cc2)cc1,-4,20,6,9,23,-7%
O=C(NCc1ccccc1F)c1cc(=O)[nH]c2ccccc12,0,-19,4,-3,2,9%
Cc1[nH]c(=O)nc(SCc2ccc(Cl)c(Cl)c2)c1C#N,-6,-11,-5,-13,3,15%
O=C(NCCCO)c1c(O)c2cccc3c2n(c1=O)CCC3,7,1,4,-5,0,-6%
O=C(CCCCCn1c(=O)[nH]c2ccccc2c1=O)NCc1ccccc1,-2,1,-4,.,-1,4%
O=C1NC(=S)S/C1=C/c1ccc(OC(=O)c2ccco2)cc1,-7,-30*,4,-6,11,30%
Cc1c([N+](=O)[O-])c([N+](=O)[O-])nn1CC(=O)N1CCOCC1,-2,25,-4,12,5,10%
CC1(C)C[C@H](O)[C@]2(CO)[C@H](O)C[C@]3(C)C(=CCC4[C@@]5(C)CC[C@H](O)C(C)(C)C5CC[C@]43C)[C@@H]2C1 (stereo partly specified),.,.,-7,-84*,.,-4%
CCOc1ccc(NC(=O)C(=O)NCCN2CCN(C(=O)c3ccc(C)cc3)CC2)cc1,-1,-1,-22,-60*,0,2%
Nc1cccc(/C=C/c2ccncc2)c1,0,-41*,2,9,1,2%

# Source: PubChem BioAssay
